# According to PubChem BioAssay AID1490 (National Center for Advancing Translational Sciences (NCATS), 2009):
# Several values for one entry are separate records, joined by “and”; a condition that tells them apart may be missing. Equal entries are not always repeated. In all, about 310,000 compounds went through this assay and about 11,000 (3.5%) were called active. Another 4% or so got no clear call; they are omitted. This is one part of a sample in which actives are shown more often than they occur. A number with no mark means an inactive call. The call rests on the fitted dose curve; in most records, active means well fitted inhibition curve with a large enough effect; inconclusive means small, poorly fitted or top-dose-only effect, or another doubt; inactive means no such curve, though single readings can be large or run the other way.
# Target: 4'-phosphopantetheinyl transferase ffp (Bacillus subtilis) (UniProt Q9F4F7)
# Test: qHTS Assay for Inhibitors of Bacillus subtilis Sfp phosphopantetheinyl transferase (PPTase);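 further: the enzyme is Sfp with the accession as filed and its product quenches rhodamine fluorescence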;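 on largest response in the series, negative = inhibition: 0% = enzyme reaction without inhibitor and -100% = no enzyme wells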
# Conditions: Biochemical Sfp PPTase activity
# Procedure, shortened: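 With Hepes-Na pH 7.6 buffer containing 10 mM MgCl2, Sfp (15 nM) modified BHQ-2-YbbR (12.5 uM) using rhodamine-CoA (5 uM). Two reads 30 minutes apart at 525/598 nm yielded each well's rate.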
# Potency means the concentration at half of the fitted maximal effect.
SMILES,"largest response in the series, negative = inhibition",Potency
CCCCCCN=C(CC)c1c(O)n(CCCC)c(=O)[nH]c1=O,-9.2%,–
N[C@H](C(=O)O)c1cc(=O)[nH]o1,2.79%,–
CC(C)CN1CCN(Cc2ccccc2C(F)(F)F)CC1CCO (configuration not stated),6.48%,–
C[C@]12CC[C@H](O)C[C@@H]1CC[C@H]1[C@H]2CC[C@]2(C)C(=O)CC[C@@H]12,-1.51% and 34.7% and 1.49%,–
C[C@H]1C/C=C/[C@@H]2[C@@H]3O[C@]3(C)[C@@H](C)[C@H]3[C@H](Cc4ccccc4)NC(=O)[C@]32OC(=O)O/C=C/[C@](C)(O)C1=O,-0.438%,–
c1ccc(N2CC[C@@]3(CCCNC3)C2)nc1,-23.5%,–
CC[C@@H]1CN2CC[C@@H]1C[C@H]2[C@H](O)c1ccnc2ccc(OC)cc12,6.78%,–
O=Cc1cn(Cc2ccc(F)cc2Cl)c2ccccc12,0.0934%,–
Nc1ccc(-c2ccc(N)c(N)c2)cc1N,-2.55%,–
CN(C)/C=C(\C=[N+](C)C)c1[nH]ncc1[N+](=O)[O-],0.787%,–
CCCN(C/C=C/I)C1CCc2ccc(O)cc2C1 (configuration not stated),-26.2%,–
CN1CCC(N(C)Cc2cccnc2)CC1,–,89.1 µM (active)
CC1=CC(=O)C2=C(C)C[C@H](O)[C@H]3[C@H](C)C(=O)O[C@@H]3C12 (some centres not stated),33%,–
COc1ccc(C2N3CC(C)(C)CN23)cc1 (configuration not stated),0.855%,–
CC(C)(C)c1ccc(CN2C(=O)CN=C(c3ccccc3)c3ccccc32)cc1,-3.66%,–
N#Cc1cc(Br)c(O)c(Br)c1,9.61%,–
O=c1c2ccccc2nc(/C=C/c2ccco2)n1-c1ccccc1O,–,10 µM (active)
Cc1cccc([C@H](C)c2cnc[nH]2)c1C,9.27%,–
Cc1nc2ccccn2c1P(=S)(N1CCCCC1)N1CCCCC1,–,56.2 µM (active)
CCOP(=O)(OCC)C(O)c1ccc(OC)cc1OC (configuration not stated),9.04%,–
COc1ccc(C2CC(c3cccs3)=NN2c2nc(C)c(C(C)=O)s2)cc1OC (configuration not stated),–,39.8 µM (active)
COc1ccc(CCn2c(O)c(C=NC3CC3)c(=O)[nH]c2=O)cc1OC,12.3%,–
COc1cccc(-c2nc3ccc(N4CCN(C)CC4)cc3[nH]2)c1,-7.35%,–
O=C1NC(=O)C(CCc2ccccn2)(Cc2cccc(Cl)c2Cl)C(=O)N1c1ccc(Br)cc1 (configuration not stated),4.65%,–
O=C(NC(c1ccc(Cl)cc1)P(=O)(Oc1ccccc1)Oc1ccccc1)OCc1ccccc1 (configuration not stated),19.5%,–
Cc1ccc2c(c1)=C/C(=C\c1c(O)[nH]c(=O)[nH]c1=O)C(=O)N=2,–,28.2 µM (active)

SMILES,"largest response in the series, negative = inhibition",Potency
CC[C@]1(O)C(=O)OCc2c1cc1n(c2=O)Cc2cc3ccccc3nc2-1,6.01%,–
CC[N+]1(CCOC(=O)C(O)(c2ccccc2)c2ccccc2)CCCCC1,12%,–
CC[N+]1(C)CCCC(OC(=O)C(O)(c2ccccc2)c2ccccc2)C1 (configuration not stated),15.8% and 11.5%,–
C/C=C1\C2C=C(C)CC1(N)c1ccc(=O)[nH]c1C2 (configuration not stated),24.3%,–
CCOC(=O)c1c(C)c(C(=O)N2CCC3(CC2)OCCO3)c(C)n1CC,-3.49%,–
COc1ccc(N2C(=O)/C(=C/c3ccco3)C(=O)NC2=S)cc1,–,11.2 µM (active)
Fc1ccc(C(OCCN2CCN(C/C=C\c3ccccc3)CC2)c2ccc(F)cc2)cc1,–,89.1 µM (active)
COc1ccc2[nH]cc(CCNCc3ccc(Br)cc3)c2c1,-23.1%,–
Cc1noc(C)c1CSc1nc2cc(S(=O)(=O)N3CCOCC3)ccc2o1,–,20 µM (active)
CNP1(NC)=Nc2nn(-c3ccccc3)c(N)c2C(c2ccccc2)=N1,2.05%,–
COc1cc2c(cc1OC)[C@@H]1C(=O)c3ccc(O)c(CC=C(C)C)c3OC1CO2 (some centres not stated),0.512%,–
COc1ccccc1N=Nc1c(O)[nH]c(=S)[nH]c1=O,-20.4%,–
COC(=O)N1C(c2ccccc2)C1c1ccccc1 (configuration not stated),17.3%,–
CCN1CC2C3CCC(C)(O3)C2C1 (configuration not stated),13.8%,–
CC(C)c1ccc(O)c(CN2CCN(c3ccccc3)CC2)c1,7.52%,–
O=C(O)C1CSC(c2cccnc2)N1 (configuration not stated),–,56.2 µM (active)
CN(C)CC1Oc2ccccc2OC1(O)c1ccccc1 (configuration not stated),–,39.8 µM (active)
O=C1N=c2ccccc2=C/C1=C\c1c(O)[nH]c(=S)[nH]c1=O,–,25.1 µM (active)
CN(C)C1C(=O)C(C(N)=O)=C(O)[C@@]2(O)C(=O)C3=C(O)c4c(O)cccc4[C@@](C)(O)C3C[C@@H]12 (some centres not stated),-32.6%,–
C[N+]12CN3CN(CN(C3)C1)C2,12.8%,–
c1ccc2sc(C3CCCNC3)nc2c1 (configuration not stated),9.62%,–
Cc1cccc(-n2c(O)c(C=NC34CN5CN(CN(C5)C3)C4)c(=O)[nH]c2=O)c1,9.77%,–
CN=C(NC#N)NCCSCc1nc[nH]c1C,5.33% and -12.8% and 5.86%,–
CC(=O)c1c(O)c(C)c(O)c(Cc2c(O)c3c(c(C(=O)/C=C\c4ccccc4)c2O)OC(C)(C)C=C3)c1O,-29.6%,–
CNC(=S)N/N=C1\C2CN3CCN(C2)CC1(c1ccccc1)C3,-18%,–
CN(C)P(=S)(Nc1ccccc1)C(Cl)(Cl)Cl (configuration not stated),10.7%,–
